About 7,900 targets were measured; listed, in parts, are those with a hit and a random draw of the rest. About 0.6% of all pairs of compound and target were hits.
Assays:
Assay in all cases: log2 fold change, soluble protein after heating vs DMSO (PISA); higher = thermal stabilisation; K562 cells, 10 uM, 30 min; active = over 0.2 and 3.5 SD of the protein, either way, in both replicates (recomputed)
[1] = compound: COC1=CC=C(C=C1)CN2C=CC3=C2C=C(C=C3)C(=O)NO
Method in brief: (§1)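 K562 cells at 2×10^6 cells/mL were treated with 10 μM compound for 30 min. Aliquots were heated for 3 min across 48°C-58°C, pooled, and extracted in PBS with 0.5% NP-40 at 4°C; soluble protein was the supernatant after 21,000xg for 90 min. Soluble protein was quantified by TMTpro 16plex LC-MS/MS with channel sums equalised, and reported as log2 fold change in thermal stability against DMSO controls, with values from duplicates.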

[2] = compound: CON(C)C(=O)N1N=C(c2cc(F)ccc2F)S[C@@]1(CCCN)c1ccccc1 [filanesib]
Method in brief: as §1

[3] = compound: CO[C@H]1C[C@@H]2CC[C@@H](C)[C@@](O)(O2)C(=O)C(=O)N2CCCC[C@H]2C(=O)O[C@H]([C@H](C)C[C@@H]2CC[C@H](n3cnnn3)[C@H](OC)C2)CC(=O)[C@H](C)/C=C(\C)[C@@H](O)[C@@H](OC)C(=O)[C@H](C)C[C@H](C)/C=C/C=C/C=C/1C [zotarolimus]
Method in brief: as §1

[4] = compound: COc1cc(C(=O)O)ccc1NC(=O)[C@@H]1N[C@@H](CC(C)(C)C)[C@](C#N)(c2ccc(Cl)cc2F)[C@H]1c1cccc(Cl)c1F [idasanutlin]
Method in brief: as §1

[5] = compound: COc1cc(Nc2ncc3c(n2)-c2ccc(Cl)cc2C(c2c(F)cccc2OC)=NC3)ccc1C(=O)O [alisertib]
Method in brief: as §1

[6] = compound: COc1cc2nc(-c3cc(F)ccc3O)nc(N[C@@H]3CNC[C@H]3C(C)(C)O)c2cc1OC
Method in brief: as §1

[7] = compound: COc1cc2ncnc(Nc3ccc(F)c(Cl)c3)c2cc1OCCCN1CCOCC1 [gefitinib]
Method in brief: as §1

[8] = compound: COc1cccc2cc(-c3nc([C@H]4CC[C@H](C(=O)O)CC4)n4ncnc(N)c34)[nH]c12
Method in brief: as §1

[9] = compound: CS(=O)(=O)CCNCc1ccc(-c2ccc3ncnc(Nc4ccc(OCc5cccc(F)c5)c(Cl)c4)c3c2)o1 [lapatinib]
Method in brief: as §1

[10] = compound: CS(=O)(=O)N1CCN(Cc2cc3nc(-c4cccc5[nH]ncc45)nc(N4CCOCC4)c3s2)CC1 [pictilisib]
Method in brief: as §1

Measured: log2 fold change

CALB1 (UniProt P05937)
inactive: [1] 0.029 | [2] -0.192 | [3] 0.006 | [4] -0.024 | [5] -0.022 | [6] -0.071 | [7] -0.024 | [8] 0.015 | [9] 0.013 | [10] 0.027

CCNC (UniProt P24863)
UniProt P24863, sequence (P24863 whole entry, looked up): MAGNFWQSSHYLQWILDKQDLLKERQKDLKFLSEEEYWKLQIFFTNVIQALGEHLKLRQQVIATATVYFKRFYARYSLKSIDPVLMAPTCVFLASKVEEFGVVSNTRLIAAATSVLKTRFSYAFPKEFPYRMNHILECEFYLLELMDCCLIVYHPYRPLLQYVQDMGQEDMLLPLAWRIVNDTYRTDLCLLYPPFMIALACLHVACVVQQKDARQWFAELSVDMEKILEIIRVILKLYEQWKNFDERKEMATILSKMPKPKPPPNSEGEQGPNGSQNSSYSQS
inactive: [1] -0.198 | [2] 0.013 | [3] -0.026 | [4] -0.156 | [5] -0.036 | [8] 0.013 | [10] 0.079

CENPE (UniProt Q02224)
UniProt Q02224, sequence (Q02224 whole entry, looked up): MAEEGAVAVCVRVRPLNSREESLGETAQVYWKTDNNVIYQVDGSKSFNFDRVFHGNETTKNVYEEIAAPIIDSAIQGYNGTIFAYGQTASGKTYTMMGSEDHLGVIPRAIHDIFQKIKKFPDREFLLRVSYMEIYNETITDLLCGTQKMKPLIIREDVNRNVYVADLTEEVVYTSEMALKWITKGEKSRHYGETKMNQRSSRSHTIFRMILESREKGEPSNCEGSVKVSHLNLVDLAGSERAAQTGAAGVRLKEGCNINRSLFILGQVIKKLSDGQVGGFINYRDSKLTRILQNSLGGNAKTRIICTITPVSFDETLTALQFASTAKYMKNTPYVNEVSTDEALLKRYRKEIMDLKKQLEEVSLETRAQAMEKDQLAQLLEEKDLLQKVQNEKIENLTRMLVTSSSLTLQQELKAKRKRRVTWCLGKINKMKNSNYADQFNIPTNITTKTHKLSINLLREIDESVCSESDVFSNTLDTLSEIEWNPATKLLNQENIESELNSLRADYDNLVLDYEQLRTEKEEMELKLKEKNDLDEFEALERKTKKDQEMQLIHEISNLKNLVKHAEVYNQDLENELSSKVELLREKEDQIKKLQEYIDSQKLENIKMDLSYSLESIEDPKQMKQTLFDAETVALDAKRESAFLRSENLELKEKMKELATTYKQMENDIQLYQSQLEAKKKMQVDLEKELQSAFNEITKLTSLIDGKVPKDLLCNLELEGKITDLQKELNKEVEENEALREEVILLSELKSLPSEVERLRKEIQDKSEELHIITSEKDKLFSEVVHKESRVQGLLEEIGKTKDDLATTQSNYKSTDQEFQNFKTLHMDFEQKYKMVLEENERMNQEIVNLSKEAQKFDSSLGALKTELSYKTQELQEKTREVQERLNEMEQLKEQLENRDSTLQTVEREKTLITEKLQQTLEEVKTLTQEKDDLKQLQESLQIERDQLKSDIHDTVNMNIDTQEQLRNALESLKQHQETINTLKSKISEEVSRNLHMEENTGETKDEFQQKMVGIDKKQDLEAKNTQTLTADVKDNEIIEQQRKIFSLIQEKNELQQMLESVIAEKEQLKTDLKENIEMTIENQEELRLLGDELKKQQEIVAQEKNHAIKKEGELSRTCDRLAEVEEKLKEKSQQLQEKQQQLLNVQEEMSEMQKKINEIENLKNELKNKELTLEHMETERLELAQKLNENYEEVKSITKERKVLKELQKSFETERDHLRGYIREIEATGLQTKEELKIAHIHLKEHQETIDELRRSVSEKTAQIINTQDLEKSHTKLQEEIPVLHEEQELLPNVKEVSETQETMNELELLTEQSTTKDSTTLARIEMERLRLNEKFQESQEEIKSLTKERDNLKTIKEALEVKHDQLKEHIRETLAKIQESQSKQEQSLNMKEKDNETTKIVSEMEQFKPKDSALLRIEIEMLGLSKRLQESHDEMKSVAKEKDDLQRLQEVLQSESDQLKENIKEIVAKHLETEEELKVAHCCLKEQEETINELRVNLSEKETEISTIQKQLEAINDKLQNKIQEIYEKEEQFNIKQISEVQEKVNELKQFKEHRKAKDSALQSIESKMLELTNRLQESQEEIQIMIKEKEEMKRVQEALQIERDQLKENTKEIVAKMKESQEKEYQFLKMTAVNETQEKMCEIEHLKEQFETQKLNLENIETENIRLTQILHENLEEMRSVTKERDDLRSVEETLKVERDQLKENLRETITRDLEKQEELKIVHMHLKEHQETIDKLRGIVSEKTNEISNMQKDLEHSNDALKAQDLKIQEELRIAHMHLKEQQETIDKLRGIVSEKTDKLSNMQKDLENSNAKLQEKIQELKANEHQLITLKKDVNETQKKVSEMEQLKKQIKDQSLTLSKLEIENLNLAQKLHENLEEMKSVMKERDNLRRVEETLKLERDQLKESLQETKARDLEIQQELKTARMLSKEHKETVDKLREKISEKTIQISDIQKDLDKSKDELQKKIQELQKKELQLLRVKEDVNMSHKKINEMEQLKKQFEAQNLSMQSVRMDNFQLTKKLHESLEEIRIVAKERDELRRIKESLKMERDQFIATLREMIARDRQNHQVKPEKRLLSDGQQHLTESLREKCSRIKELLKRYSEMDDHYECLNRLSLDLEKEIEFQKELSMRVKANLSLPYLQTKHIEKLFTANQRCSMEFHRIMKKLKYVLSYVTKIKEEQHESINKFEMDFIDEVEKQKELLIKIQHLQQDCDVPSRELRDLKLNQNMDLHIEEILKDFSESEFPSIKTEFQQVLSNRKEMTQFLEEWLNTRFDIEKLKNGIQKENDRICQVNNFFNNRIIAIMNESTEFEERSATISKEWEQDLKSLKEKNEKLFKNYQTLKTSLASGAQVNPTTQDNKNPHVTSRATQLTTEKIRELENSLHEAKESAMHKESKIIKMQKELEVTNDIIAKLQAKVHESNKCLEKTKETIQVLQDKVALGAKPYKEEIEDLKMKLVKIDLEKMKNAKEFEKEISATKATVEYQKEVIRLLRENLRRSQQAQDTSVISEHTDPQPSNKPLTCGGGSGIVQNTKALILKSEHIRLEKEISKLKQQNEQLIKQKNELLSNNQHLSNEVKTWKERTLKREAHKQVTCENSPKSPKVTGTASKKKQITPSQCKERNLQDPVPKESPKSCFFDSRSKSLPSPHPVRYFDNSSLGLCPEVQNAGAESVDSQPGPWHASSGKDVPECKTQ
inactive: [1] -0.355 | [2] 0.445 | [3] 0.288 | [4] -0.407 | [6] -0.068 | [9] 0.024 | [10] 0.048

CRLS1 (UniProt Q9UJA2)
inactive: [1] 0.044 | [2] -0.125 | [3] 0.005 | [5] -0.071 | [6] -0.229 | [7] 0.021 | [8] 0.075 | [9] 0.046 | [10] -0.029

C1D (UniProt Q13901)
inactive: [1] -0.171 | [2] -0.041 | [4] 0.12 | [5] -0.138 | [6] -0.101 | [7] 0.043 | [8] -0.027 | [9] 0.006 | [10] 0.012

CCDC57 (UniProt Q2TAC2)
inactive: [1] 0.006 | [2] 0.01 | [3] -0.081 | [5] 0.013 | [6] -0.008 | [7] 0.009 | [8] 0.063 | [9] 0.07

CIR1 (UniProt Q86X95)
inactive: [1] -0.022 | [2] 0.247 | [3] -0.064 | [4] 0.161 | [5] -0.081 | [6] -0.019 | [8] -0.024 | [9] 0.078 | [10] -0.365

CASP8 isoform 9 (UniProt Q14790)
inactive: [1] -0.087 | [2] -0.017 | [4] -0.086 | [5] -0.107 | [6] 0.023 | [7] -0.153 | [8] 0.044 | [9] -0.028 | [10] 0.127

CDK17 isoform 2 (UniProt Q00537)
inactive: [1] -0.031 | [2] -0.024 | [3] -0.208 | [4] 0.03 | [5] 0.508 | [6] 0.051 | [8] 0.103 | [9] 0.049 | [10] 0.158

CRYM-AS1 (UniProt A6NIL9)
inactive: [1] 0.159 | [2] 0.047 | [3] 0.146 | [4] -0.364 | [5] 0.037 | [7] -0.16 | [8] -0.041 | [10] 0.109

COG2 (UniProt Q14746)
inactive: [1] -0.006 | [2] 0.25 | [3] -0.048 | [4] -0.053 | [5] 0.58 | [7] -0.187
active: [8] 0.631

CEP128 (UniProt Q6ZU80)
inactive: [1] -0.269 | [2] 0.031 | [3] -0.101 | [4] -0.103 | [6] 0.076 | [8] -0.381 | [9] -0.198
active: [5] 0.677

CASP9 (UniProt P55211)
UniProt P55211, sequence (P55211 whole entry, looked up): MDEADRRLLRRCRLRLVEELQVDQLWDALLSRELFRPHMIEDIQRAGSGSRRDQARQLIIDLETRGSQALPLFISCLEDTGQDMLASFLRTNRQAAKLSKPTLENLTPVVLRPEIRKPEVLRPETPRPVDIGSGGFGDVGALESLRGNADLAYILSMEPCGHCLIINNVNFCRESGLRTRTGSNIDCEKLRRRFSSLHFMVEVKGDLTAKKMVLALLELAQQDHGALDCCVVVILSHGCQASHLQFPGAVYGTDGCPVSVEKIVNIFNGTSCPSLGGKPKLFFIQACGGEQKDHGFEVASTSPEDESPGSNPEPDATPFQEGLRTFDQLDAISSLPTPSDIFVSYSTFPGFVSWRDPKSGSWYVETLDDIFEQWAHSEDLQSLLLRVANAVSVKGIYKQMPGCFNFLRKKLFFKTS
inactive: [1] 0.095 | [2] 0.169 | [3] -0.043 | [4] -0.008 | [6] 0.02 | [7] 0.146 | [9] -0.034 | [10] -0.019

CASP10 isoform 4 (UniProt Q92851)
inactive: [1] 0.012 | [2] 0.078 | [3] 0.062 | [4] -0.049 | [5] 0.009 | [6] -0.089 | [7] -0.036 | [8] -0.128 | [9] -0.047 | [10] 0.079

CSNK1A1 (UniProt P48729)
UniProt P48729, sequence (P48729 whole entry, looked up): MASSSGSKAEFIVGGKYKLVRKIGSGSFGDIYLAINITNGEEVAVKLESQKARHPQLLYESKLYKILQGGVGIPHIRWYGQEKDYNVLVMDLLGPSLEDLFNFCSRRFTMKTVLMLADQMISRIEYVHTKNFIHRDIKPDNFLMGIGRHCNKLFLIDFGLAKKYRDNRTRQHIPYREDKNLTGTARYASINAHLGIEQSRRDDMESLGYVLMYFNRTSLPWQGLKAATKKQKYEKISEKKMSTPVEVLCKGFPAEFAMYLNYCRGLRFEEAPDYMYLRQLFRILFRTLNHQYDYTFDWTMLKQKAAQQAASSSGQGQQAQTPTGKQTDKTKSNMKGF
inactive: [1] 0.147 | [2] 0.08 | [3] 0.024 | [4] 0.094 | [6] -0.214 | [7] -0.106 | [8] -0.036 | [9] 0.019 | [10] 0.024

CRTC1 isoform 2 (UniProt Q6UUV9)
inactive: [2] -0.002 | [4] -0.021 | [6] 0.138 | [9] 0.028 | [10] -0.013
active: [1] -0.39

COPS3 isoform 2 (UniProt Q9UNS2)
inactive: [1] -0.144 | [2] 0.157 | [4] 0.138 | [5] -0.008 | [6] 0.321 | [7] 0.005 | [8] 0.083 | [9] -0.211 | [10] 0.128

CAV2 (UniProt P51636)
inactive: [1] -0.046 | [2] 0.131 | [4] 0 | [5] -0.083 | [6] -0.011 | [7] 0.137 | [8] 0.026 | [9] -0.018 | [10] 0.031

CBR1 (UniProt P16152)
inactive: [1] 0 | [2] -0.024 | [3] 0.071 | [4] -0.074 | [5] -0.036 | [6] 0.001 | [7] -0.004 | [8] 0.028 | [9] 0.037 | [10] -0.035

CLASP2 (UniProt O75122)
UniProt O75122, sequence (O75122 whole entry, looked up): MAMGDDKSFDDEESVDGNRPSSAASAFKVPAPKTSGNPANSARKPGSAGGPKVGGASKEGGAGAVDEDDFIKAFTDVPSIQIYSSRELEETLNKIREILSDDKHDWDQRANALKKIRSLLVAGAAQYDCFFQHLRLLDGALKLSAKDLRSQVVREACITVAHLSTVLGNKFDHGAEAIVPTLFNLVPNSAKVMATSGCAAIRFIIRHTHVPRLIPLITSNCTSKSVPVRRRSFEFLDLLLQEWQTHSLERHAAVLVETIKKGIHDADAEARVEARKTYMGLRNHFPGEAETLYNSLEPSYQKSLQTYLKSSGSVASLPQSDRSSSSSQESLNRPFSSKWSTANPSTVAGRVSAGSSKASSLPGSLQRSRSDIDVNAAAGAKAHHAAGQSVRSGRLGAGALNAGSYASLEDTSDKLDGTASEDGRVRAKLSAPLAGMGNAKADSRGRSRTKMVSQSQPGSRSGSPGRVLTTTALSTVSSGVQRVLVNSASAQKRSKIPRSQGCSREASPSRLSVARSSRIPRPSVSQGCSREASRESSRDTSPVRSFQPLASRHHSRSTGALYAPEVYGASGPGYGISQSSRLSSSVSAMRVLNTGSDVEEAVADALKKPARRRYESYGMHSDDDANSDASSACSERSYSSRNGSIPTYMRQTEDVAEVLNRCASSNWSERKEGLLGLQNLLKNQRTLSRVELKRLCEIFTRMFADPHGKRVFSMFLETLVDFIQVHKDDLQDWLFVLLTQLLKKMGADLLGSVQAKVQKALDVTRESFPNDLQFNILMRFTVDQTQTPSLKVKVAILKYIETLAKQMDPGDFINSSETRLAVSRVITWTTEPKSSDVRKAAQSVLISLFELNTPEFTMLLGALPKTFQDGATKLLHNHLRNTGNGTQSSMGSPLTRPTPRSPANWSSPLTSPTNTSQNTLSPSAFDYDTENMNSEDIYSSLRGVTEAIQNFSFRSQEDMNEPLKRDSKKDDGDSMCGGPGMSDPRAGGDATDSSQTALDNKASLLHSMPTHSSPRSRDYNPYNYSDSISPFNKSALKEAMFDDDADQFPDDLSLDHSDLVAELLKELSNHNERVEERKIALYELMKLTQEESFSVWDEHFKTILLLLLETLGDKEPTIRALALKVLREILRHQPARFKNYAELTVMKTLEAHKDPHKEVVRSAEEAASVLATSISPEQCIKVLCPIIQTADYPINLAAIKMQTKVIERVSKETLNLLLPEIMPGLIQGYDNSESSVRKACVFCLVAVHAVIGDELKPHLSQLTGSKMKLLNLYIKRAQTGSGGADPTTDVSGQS
inactive: [1] 0.015 | [3] 0.235 | [4] 0.101 | [5] -0.025 | [6] 0.125 | [7] 0.071 | [8] 0.072 | [9] 0.032

CDK8 (UniProt P49336)
inactive: [1] 0.03 | [2] 0.008 | [3] -0.044 | [4] -0.136 | [5] -0.137 | [6] -0.105 | [8] -0.005 | [9] -0.047 | [10] 0.038

CAB39L (UniProt Q9H9S4)
inactive: [1] -0.063 | [2] -0.07 | [4] -0.052 | [6] 0.07 | [9] 0.057 | [10] 0.029

CEBPZOS (UniProt A8MTT3)
inactive: [1] 0.111 | [4] -0.021 | [5] -0.014 | [6] -0.085 | [7] 0.004 | [8] 0.098 | [9] -0.037 | [10] -0.045

Reference: the supplement of paper PMC10849652
